# Targets with a hit are over-represented here; the source holds about 7,900 in all. About 0.6% of all pairs of compound and target were hits. Values without a mark were called inactive.
# How the values were obtained:
# Assay in all cases: log2 fold change, soluble protein after heating vs DMSO (PISA); higher = thermal stabilisation; K562 cells, 10 uM, 30 min; active = over 0.2 and 3.5 SD of the protein, either way, in both replicates (recomputed)
# [1] = compound: CS(=O)(=O)c1ccc(-c2cnc(N)c(C(=O)Nc3ccccc3)n2)cc1
# Method in brief: (§1)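 For each measurement, 10 μM compound was applied for 30 min to K562 cells at 2×10^6 cells/mL. Aliquots were heated for 3 min across 48°C-58°C, pooled, and extracted in PBS with 0.5% NP-40 at 4°C; the supernatant after 21,000xg for 90 min was soluble protein. This was quantified by TMTpro 16plex LC-MS/MS with channel sums equalised, and thermal stability was reported relative to control samples from duplicates, on a log2 fold-change scale.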
# crizotinib = compound: C[C@@H](Oc1cc(-c2cnn(C3CCNCC3)c2)cnc1N)c1c(Cl)ccc(F)c1Cl [crizotinib]
# Method in brief: as §1
# [2] = compound: C[C@@H]1COCCN1C2=NC(=NC(=C2)C3(CC3)S(=O)(=O)C)C4=C5C=CNC5=CC=C4
# Method in brief: as §1
# [3] = compound: C[C@H](C1=CC=C(C=C1)C(=O)NC2=C3C=CNC3=NC=C2)N
# Method in brief: as §1
# duvelisib = compound: C[C@H](Nc1ncnc2nc[nH]c12)c1cc2cccc(Cl)c2c(=O)n1-c1ccccc1 [duvelisib]
# Method in brief: as §1
# gandotinib = compound: Cc1cc(Nc2cc(CN3CCOCC3)c3nc(C)c(Cc4ccc(Cl)cc4F)n3n2)n[nH]1 [gandotinib]
# Method in brief: as §1
# tozasertib = compound: Cc1cc(Nc2cc(N3CCN(C)CC3)nc(Sc3ccc(NC(=O)C4CC4)cc3)n2)n[nH]1 [tozasertib]
# Method in brief: as §1
# [4] = compound: Cc1cc(SCc2sc(-c3ccc(C(F)(F)F)cc3)nc2C)ccc1OCC(=O)O
# Method in brief: as §1
# doramapimod = compound: Cc1ccc(-n2nc(C(C)(C)C)cc2NC(=O)Nc2ccc(OCCN3CCOCC3)c3ccccc23)cc1 [doramapimod]
# Method in brief: as §1
# ispinesib = compound: Cc1ccc(C(=O)N(CCCN)[C@@H](c2nc3cc(Cl)ccc3c(=O)n2Cc2ccccc2)C(C)C)cc1 [ispinesib]
# Method in brief: as §1
# Sequence of UniProt Q5U3C3 (Q5U3C3 whole entry, looked up): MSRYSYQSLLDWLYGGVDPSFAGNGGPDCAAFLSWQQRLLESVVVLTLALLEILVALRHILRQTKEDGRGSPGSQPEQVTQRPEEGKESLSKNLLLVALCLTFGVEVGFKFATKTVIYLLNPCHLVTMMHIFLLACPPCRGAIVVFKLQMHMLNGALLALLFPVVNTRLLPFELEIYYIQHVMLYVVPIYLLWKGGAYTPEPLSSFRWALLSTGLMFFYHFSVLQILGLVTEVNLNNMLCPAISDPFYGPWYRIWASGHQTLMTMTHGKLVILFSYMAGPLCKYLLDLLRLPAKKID
# Sequence of UniProt Q7Z6J8 (Q7Z6J8 whole entry, looked up): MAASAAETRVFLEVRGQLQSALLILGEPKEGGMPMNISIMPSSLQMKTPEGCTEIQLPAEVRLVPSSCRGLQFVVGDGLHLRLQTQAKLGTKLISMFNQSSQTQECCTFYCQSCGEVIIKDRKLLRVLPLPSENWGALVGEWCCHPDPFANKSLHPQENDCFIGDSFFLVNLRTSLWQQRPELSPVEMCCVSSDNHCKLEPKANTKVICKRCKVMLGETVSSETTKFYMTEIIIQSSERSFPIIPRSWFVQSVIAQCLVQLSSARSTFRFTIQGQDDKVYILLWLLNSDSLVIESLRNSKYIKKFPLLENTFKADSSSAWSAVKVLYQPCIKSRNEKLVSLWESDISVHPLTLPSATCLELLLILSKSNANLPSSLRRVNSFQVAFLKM
# Sequence of UniProt Q9Y4E6 (Q9Y4E6 whole entry, looked up): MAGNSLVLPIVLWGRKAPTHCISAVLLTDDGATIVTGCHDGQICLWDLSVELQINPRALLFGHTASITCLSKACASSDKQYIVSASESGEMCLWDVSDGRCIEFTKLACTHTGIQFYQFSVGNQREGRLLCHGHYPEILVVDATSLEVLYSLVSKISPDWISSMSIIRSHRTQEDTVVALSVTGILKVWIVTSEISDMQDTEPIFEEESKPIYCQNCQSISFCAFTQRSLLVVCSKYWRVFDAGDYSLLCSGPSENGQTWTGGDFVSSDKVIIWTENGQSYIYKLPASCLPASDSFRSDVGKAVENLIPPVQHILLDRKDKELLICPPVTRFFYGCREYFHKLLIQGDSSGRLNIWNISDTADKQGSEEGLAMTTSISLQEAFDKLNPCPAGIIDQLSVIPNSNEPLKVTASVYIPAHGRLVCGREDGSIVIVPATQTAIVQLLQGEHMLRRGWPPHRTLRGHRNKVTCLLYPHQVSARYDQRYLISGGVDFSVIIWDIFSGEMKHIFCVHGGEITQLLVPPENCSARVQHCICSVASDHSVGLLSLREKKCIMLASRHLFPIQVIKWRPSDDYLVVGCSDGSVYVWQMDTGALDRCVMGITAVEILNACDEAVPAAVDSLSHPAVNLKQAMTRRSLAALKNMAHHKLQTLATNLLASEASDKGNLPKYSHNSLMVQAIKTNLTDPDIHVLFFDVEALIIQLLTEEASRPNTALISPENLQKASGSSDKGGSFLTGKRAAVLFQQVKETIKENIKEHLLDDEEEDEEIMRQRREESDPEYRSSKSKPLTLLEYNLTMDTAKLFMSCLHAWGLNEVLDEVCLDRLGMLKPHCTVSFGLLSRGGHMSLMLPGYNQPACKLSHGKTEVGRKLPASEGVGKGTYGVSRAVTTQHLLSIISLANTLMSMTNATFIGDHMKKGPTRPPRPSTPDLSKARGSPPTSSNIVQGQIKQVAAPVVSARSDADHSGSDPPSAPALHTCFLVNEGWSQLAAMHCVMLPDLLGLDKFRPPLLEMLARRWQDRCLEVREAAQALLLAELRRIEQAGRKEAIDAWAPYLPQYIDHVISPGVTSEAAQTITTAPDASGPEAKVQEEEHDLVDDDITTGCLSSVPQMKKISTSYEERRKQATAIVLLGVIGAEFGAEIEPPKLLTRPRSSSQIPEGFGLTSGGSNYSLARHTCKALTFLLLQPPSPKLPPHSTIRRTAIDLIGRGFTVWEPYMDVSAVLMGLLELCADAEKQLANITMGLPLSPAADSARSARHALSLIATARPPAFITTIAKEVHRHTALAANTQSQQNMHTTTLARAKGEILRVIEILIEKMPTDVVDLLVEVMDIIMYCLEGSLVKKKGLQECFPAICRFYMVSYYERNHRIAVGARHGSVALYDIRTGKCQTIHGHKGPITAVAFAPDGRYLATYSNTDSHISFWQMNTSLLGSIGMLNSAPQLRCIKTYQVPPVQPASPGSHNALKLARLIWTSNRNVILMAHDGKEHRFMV
# Sequence of UniProt Q9Y2L5 (Q9Y2L5 whole entry, looked up): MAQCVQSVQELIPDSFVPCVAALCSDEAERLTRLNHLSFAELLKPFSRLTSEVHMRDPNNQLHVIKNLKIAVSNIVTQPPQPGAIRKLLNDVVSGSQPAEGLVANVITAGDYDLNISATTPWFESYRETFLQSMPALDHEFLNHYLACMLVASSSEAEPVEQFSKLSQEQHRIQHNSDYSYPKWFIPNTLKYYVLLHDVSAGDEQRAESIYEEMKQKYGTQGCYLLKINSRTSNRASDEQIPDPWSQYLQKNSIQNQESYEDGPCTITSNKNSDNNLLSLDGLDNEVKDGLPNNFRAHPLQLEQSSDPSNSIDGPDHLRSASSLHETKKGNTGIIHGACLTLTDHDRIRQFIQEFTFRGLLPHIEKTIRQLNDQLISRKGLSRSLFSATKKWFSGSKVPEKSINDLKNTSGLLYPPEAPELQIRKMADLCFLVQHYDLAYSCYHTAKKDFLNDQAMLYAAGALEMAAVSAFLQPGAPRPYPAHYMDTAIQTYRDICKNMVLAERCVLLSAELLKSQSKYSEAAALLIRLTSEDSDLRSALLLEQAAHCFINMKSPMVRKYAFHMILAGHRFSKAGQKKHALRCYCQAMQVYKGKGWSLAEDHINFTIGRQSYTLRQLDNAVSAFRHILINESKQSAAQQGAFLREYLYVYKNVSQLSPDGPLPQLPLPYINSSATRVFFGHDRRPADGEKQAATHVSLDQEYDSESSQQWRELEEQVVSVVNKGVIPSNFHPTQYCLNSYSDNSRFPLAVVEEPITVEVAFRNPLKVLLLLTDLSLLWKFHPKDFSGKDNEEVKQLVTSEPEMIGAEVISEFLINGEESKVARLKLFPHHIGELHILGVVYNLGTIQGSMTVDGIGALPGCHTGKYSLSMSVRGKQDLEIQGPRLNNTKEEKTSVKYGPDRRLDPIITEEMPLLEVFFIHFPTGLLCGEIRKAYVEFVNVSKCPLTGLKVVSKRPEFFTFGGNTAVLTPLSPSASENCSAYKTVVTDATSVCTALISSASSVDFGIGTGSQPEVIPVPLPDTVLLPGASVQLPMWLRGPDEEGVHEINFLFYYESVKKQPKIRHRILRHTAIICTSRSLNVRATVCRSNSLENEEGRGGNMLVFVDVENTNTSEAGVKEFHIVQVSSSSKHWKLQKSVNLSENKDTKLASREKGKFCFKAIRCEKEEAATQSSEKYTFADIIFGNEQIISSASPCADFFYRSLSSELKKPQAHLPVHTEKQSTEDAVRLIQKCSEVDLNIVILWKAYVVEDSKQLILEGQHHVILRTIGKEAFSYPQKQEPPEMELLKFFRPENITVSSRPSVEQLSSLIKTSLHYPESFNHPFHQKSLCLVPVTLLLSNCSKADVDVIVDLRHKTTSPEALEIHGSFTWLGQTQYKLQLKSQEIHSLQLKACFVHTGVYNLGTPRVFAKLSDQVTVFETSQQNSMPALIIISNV
# Sequence of UniProt Q9NUM4 (Q9NUM4 whole entry, looked up): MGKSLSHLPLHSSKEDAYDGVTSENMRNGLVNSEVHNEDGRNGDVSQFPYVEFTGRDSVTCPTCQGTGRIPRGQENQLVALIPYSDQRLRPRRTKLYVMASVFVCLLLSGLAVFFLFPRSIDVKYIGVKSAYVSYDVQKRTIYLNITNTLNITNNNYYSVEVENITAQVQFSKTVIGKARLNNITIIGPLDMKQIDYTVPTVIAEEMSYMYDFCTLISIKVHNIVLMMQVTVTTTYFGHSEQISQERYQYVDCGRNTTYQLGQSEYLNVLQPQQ
# Sequence of UniProt Q9UL33 (Q9UL33 whole entry, looked up): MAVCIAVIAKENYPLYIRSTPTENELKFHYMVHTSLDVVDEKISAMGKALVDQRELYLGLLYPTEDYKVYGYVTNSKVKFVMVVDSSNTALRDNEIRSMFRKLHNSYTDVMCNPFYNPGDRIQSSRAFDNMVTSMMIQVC
# Sequence of UniProt P28908 (P28908 whole entry, looked up): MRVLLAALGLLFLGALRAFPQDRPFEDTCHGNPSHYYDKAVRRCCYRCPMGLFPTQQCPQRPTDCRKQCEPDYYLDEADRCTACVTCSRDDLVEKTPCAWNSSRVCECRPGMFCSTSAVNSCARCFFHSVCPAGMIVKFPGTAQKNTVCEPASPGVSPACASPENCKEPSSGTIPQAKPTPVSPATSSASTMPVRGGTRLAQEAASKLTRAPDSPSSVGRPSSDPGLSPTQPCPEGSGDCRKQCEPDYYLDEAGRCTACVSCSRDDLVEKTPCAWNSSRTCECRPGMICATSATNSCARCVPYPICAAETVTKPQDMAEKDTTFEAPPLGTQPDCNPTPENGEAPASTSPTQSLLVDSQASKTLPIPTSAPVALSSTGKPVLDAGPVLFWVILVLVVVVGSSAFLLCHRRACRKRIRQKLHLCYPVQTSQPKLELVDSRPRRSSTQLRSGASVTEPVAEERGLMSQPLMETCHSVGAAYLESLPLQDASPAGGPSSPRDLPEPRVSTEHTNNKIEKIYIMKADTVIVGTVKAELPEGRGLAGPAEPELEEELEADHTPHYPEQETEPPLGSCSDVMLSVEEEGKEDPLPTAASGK
# Sequence of UniProt P57081 (P57081 whole entry, looked up): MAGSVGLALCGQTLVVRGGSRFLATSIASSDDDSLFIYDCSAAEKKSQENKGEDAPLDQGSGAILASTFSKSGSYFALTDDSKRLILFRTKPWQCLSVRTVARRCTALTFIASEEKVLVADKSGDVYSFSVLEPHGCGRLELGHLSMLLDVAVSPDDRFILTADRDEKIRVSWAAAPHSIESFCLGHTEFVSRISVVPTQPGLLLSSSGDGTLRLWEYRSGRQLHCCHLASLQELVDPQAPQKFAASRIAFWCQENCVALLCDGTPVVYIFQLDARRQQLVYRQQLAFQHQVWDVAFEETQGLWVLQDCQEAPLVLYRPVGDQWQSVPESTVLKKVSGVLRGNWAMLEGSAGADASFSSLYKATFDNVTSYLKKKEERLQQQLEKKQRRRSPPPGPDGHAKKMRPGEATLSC
Target,log2 fold change [1],log2 fold change (crizotinib),log2 fold change [2],log2 fold change [3],log2 fold change (duvelisib),log2 fold change (gandotinib),log2 fold change (tozasertib),log2 fold change [4],log2 fold change (doramapimod),log2 fold change (ispinesib)
TRAPPC8 (UniProt Q9Y2L5),0.036,-0.033,-0.008,0.032,0.002,-0.056,0.015,0.117,-0.012,-0.138
TRAPPC2L (UniProt Q9UL33),0.009,-0.035,0.054,0.035,0.026,-0.023,0.015,0.001,-0.143,0.119
WDR18 (UniProt Q9BV38),-0.023,-0.008,-0.022,-0.102,-0.012,-0.021,0.022,-0.009,0.026,0.027
WASHC3 (UniProt Q9Y3C0),-0.014,-0.274 (active),0.096,-0.039,0.012,-0.041,0.021,0.014,0.048,-0.4 (active)
USP7 (UniProt Q93009),0.008,-0.311,0.147,0.07,0.046,-0.157,-0.077,0.146,-0.039,-0.175
TSFM (UniProt P43897),-0.083,0.171,0.152,-0.104,0.044,-0.083,-0.033,0.095,-0.095,0.398 (active)
WDR7 (UniProt Q9Y4E6),0.025,0.024,-0.029,-0.096,0.042,-0.009,-0.003,0.08,0.065,-0.075
UBE3D (UniProt Q7Z6J8),0.002,0.053,0.128,-0.067,0.016,-0.147,0.076,-0.052,-0.01,-0.024
VAMP7 (UniProt P51809),0.021,-0.299 (active),0.005,-0.046,-0.005,-0.026,0.005,-0.011,-0.007,-0.275 (active)
WDR61 (UniProt Q9GZS3),0.043,-0.044,0.071,-0.056,0.059,-0.099,-0.072,-0.017,-0.004,-0.028
TMEM164 (UniProt Q5U3C3),0,-0.036,0.139,0.05,0.601 (active),-0.204,0.031,0.027,0.091,
TMEM173 (UniProt Q86WV6),0.042,0.147,0.041,0.004,0.017,-0.151,0.01,0.078,0.023,0.037
TRMT61A (UniProt Q96FX7),-0.017,-0.046,-0.201,0.168,-0.004,0.168,-0.016,0.106,0.011,-0.093
WARS1 (UniProt G3V3P2),-0.07,,,,,,,,,
TMEM106B (UniProt Q9NUM4),-0.024,-0.382 (active),0.389,-0.054,0.03,-0.021,-0.073,0,0.014,
XPO6 (UniProt Q96QU8),-0.033,0.177,-0.277,0.031,-0.001,0.104,-0.011,0.027,0.179,0

Target,log2 fold change [1],log2 fold change (crizotinib),log2 fold change [2],log2 fold change [3],log2 fold change (duvelisib),log2 fold change (gandotinib),log2 fold change (tozasertib),log2 fold change [4],log2 fold change (doramapimod),log2 fold change (ispinesib)
VRK1 (UniProt Q99986),0.055,-0.11,0.126,0.444 (active),0.168,-0.067,-0.096,0.161,-0.075,-0.077
VPS13B (UniProt Q7Z7G8),0.023,0.015,0.045,-0.033,-0.064,-0.062,-0.01,0.015,0.028,-0.134
UBAP1 isoform 4 (UniProt Q9NZ09),-0.003,-0.008,0.07,0.023,0.052,0.009,0.399,0.082,0.044,-0.046
TRMT2A (UniProt Q8IZ69),-0.034,-0.016,-0.072,0.152,-0.041,0.019,0.063,0.045,0.07,-0.122
TMEM87B (UniProt Q96K49),0.01,-0.323,-0.063,-0.033,0.101,-0.11,0.07,0.071,-0.059,-0.406 (active)
TRIM28 (UniProt Q13263),-0.001,0.046,0.048,-0.068,0.027,-0.033,0.13,0.039,-0.036,-0.007
TMEM189-UBE2V1 (UniProt I3L0A0),0.063,0.022,0.051,0.051,0.042,0.007,-0.009,-0.034,0.021,0.071
"WASHC2C, A0A096LPC5",-0.078,-0.363,0.031,0.025,0.15,0.189,0.007,-0.053,0.02,-0.135
WDHD1 (UniProt O75717),0.038,0.021,0.098,-0.025,0.109,-0.029,0.09,0.109,-0.093,0.042
TXNL1 (UniProt O43396),0.027,0.067,-0.01,-0.028,0.013,-0.076,0.038,0.068,-0.049,0.07
WDR4 (UniProt P57081),0.085,-0.038,-0.024,-0.121,0.014,0.049,-0.007,0.017,0.023,0.075
TNFRSF8 (UniProt P28908),0.051,0.15,0.009,-0.073,0.027,0.012,-0.05,-0.063,-0.011,0.029
TNPO2 (UniProt O14787),0.019,-0.153,0.046,-0.037,0.03,-0.059,0.077,0.048,0.011,-0.14
VPS11 (UniProt Q9H270),0.009,-0.373 (active),-0.039,0.054,-0.016,-0.111,0.034,0.095,-0.029,-0.226
WDR43 (UniProt Q15061),0.008,0.08,0.016,-0.051,0.062,0.009,-0.012,-0.053,-0.035,0.081

# Reference: the supplement of paper PMC10849652
